B1: unnamed (peptide)
chain: APKHAPPPVPNETDN

target: ScBbc1; experiment: SPOT peptide array binding signal intensity (averaged, normalized) (arbitrary units (background-subtracted, floor 0; scale differs between SH3 domains)); higher = stronger binding of the SH3 domain to the peptide
Summary of the method: (§1)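 Binding signal refers to normalized, background-subtracted spot intensity averaged over replicates, expressed in arbitrary units that differ between domains. GST-fused SH3 domains from four yeast species were incubated at 10 μg/ml overnight at 4°C on cellulose membranes of synthetic 15-mer peptides with cysteines replaced by serines. Bound protein was detected with anti-GST antibody, an HRP anti-mouse secondary and luminol, and quantified with Genespotter.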

Binder | SPOT peptide array binding signal intensity
B1 | ≤ 0

target: ScBem1-D1; experiment: as above
Summary of the method: as §1

Binder | SPOT peptide array binding signal intensity
B1 | ≤ 0

target: ScBzz1-D1; experiment: as above
Summary of the method: as §1

Binder | SPOT peptide array binding signal intensity
B1 | 618

target: ScBzz1-D2; experiment: as above
Summary of the method: as §1

Binder | SPOT peptide array binding signal intensity
B1 | ≤ 0

target: ScCyk3; experiment: as above
Summary of the method: as §1

Binder | SPOT peptide array binding signal intensity
B1 | ≤ 0

target: ScFus1; experiment: as above
Summary of the method: as §1

Binder | SPOT peptide array binding signal intensity
B1 | ≤ 0

target: ScHof1; experiment: as above
Summary of the method: as §1

Binder | SPOT peptide array binding signal intensity
B1 | ≤ 0

target: ScHse1; experiment: as above
Summary of the method: as §1

Binder | SPOT peptide array binding signal intensity
B1 | ≤ 0

target: ScLsb1; experiment: as above
Summary of the method: as §1

Binder | SPOT peptide array binding signal intensity
B1 | ≤ 0

target: ScLsb2; experiment: as above
Summary of the method: as §1

Binder | SPOT peptide array binding signal intensity
B1 | ≤ 0

target: ScLsb3; experiment: as above
Summary of the method: as §1

Binder | SPOT peptide array binding signal intensity
B1 | ≤ 0

target: ScLsb4; experiment: as above
Summary of the method: as §1

Binder | SPOT peptide array binding signal intensity
B1 | ≤ 0

target: ScMyo3; experiment: as above
Summary of the method: as §1

Binder | SPOT peptide array binding signal intensity
B1 | 1380

target: ScMyo5; experiment: as above
Summary of the method: as §1

Binder | SPOT peptide array binding signal intensity
B1 | 1230

target: ScNbp2; experiment: as above
Summary of the method: as §1

Binder | SPOT peptide array binding signal intensity
B1 | ≤ 0

target: ScPex13; experiment: as above
Summary of the method: as §1

Binder | SPOT peptide array binding signal intensity
B1 | ≤ 0

target: ScRvs167; experiment: as above
Summary of the method: as §1

Binder | SPOT peptide array binding signal intensity
B1 | ≤ 0

target: ScSho1; experiment: as above
Summary of the method: as §1

Binder | SPOT peptide array binding signal intensity
B1 | ≤ 0

target: ScSla1-D1-D2; experiment: as above
Summary of the method: as §1

Binder | SPOT peptide array binding signal intensity
B1 | ≤ 0

target: ScSla1-D3; experiment: as above
Summary of the method: as §1

Binder | SPOT peptide array binding signal intensity
B1 | ≤ 0

target: SpAbp1-D1; experiment: as above
Summary of the method: as §1

Binder | SPOT peptide array binding signal intensity
B1 | ≤ 0

target: SpBbc1; experiment: as above
Summary of the method: as §1

Binder | SPOT peptide array binding signal intensity
B1 | ≤ 0

target: SpBzz1-D1; experiment: as above
Summary of the method: as §1

Binder | SPOT peptide array binding signal intensity
B1 | ≤ 0

target: SpBzz1-D2; experiment: as above
Summary of the method: as §1

Binder | SPOT peptide array binding signal intensity
B1 | ≤ 0

target: SpCyk3; experiment: as above
Summary of the method: as §1

Binder | SPOT peptide array binding signal intensity
B1 | ≤ 0

target: SpHof1; experiment: as above
Summary of the method: as §1

Binder | SPOT peptide array binding signal intensity
B1 | ≤ 0

target: SpHof1-2; experiment: as above
Summary of the method: as §1

Binder | SPOT peptide array binding signal intensity
B1 | ≤ 0

target: SpHof1-3; experiment: as above
Summary of the method: as §1

Binder | SPOT peptide array binding signal intensity
B1 | ≤ 0

target: SpHse1; experiment: as above
Summary of the method: as §1

Binder | SPOT peptide array binding signal intensity
B1 | 140

target: SpLsb1; experiment: as above
Summary of the method: as §1

Binder | SPOT peptide array binding signal intensity
B1 | ≤ 0

target: SpLsb4; experiment: as above
Summary of the method: as §1

Binder | SPOT peptide array binding signal intensity
B1 | ≤ 0

target: SpMyo1; experiment: as above
Summary of the method: as §1

Binder | SPOT peptide array binding signal intensity
B1 | 691

target: SpNbp2; experiment: as above
Summary of the method: as §1

Binder | SPOT peptide array binding signal intensity
B1 | ≤ 0

target: SpPex13; experiment: as above
Summary of the method: as §1

Binder | SPOT peptide array binding signal intensity
B1 | ≤ 0

target: SpRvs167; experiment: as above
Summary of the method: as §1

Binder | SPOT peptide array binding signal intensity
B1 | 2.5

target: SpSla1-D1-D2; experiment: as above
Summary of the method: as §1

Binder | SPOT peptide array binding signal intensity
B1 | ≤ 0

target: SpSla1-D3; experiment: as above
Summary of the method: as §1

Binder | SPOT peptide array binding signal intensity
B1 | ≤ 0

Reference: the supplement of paper PMC4466140
